# Measured values published in PubChem BioAssay (NCATS).
# Results filed as inconclusive are left out. Where a call stands in place of a potency, no number is given. Active and inactive are the calls of the source. Calls come from the whole dose curve; as a rule, active = well fitted inhibition curve with a large enough effect; inconclusive = small, poorly fitted or top-dose-only effect; inactive = flat fitted curve, though single readings scatter.
# Target: Calcium and integrin-binding protein 1 (Homo sapiens) (UniProt Q99828)
# Sequence (Q99828 whole entry, looked up): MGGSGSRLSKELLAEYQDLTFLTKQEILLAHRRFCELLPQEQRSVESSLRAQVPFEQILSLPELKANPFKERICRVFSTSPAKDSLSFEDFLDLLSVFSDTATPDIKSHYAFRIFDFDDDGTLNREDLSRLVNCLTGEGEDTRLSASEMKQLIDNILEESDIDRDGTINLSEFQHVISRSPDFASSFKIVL
# Assay: Primary qHTS for Identification of Calcium Integrin Binding Protein 1 (CIB1) Competitor (AID 1508620);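 note: GST tagged CIB1 binding a fluorescein labelled alphaIIb integrin peptide tracer; top concentration of the series differs between compounds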
# Details: CIB1-GST / FITC-alphaIIb peptide fluorescence polarization; series mostly up to 114 µM
# Method in brief: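 Fluorescence polarization competition: CIB1-GST (1 uM final) preincubated with compound 15 min at room temperature, then FITC-labeled alphaIIb peptide (100 nM final) added for another 15 min. Polarization read at Ex 480/Em 540.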
row,SMILES,Potency
1,Cc1cc(-c2ccccc2)nc2c(C(=O)Nc3ccc(Cl)c(Cl)c3)cnn12,inactive
2,CC(C)c1ccccc1-c1nccc(NCc2ccc(-c3cccnc3)cc2)n1,inactive
3,Cc1cc(C)n2ncc(C(=O)NCC(C)C)c2n1,inactive
4,Oc1ccc(CNc2ccccc2C(F)(F)F)c2cccnc12,inactive
5,Fc1cc(Nc2nc(-c3ccncc3)nc3ccccc23)ccc1C(F)(F)F,inactive
6,CC(=O)Nc1sc2c(c1-c1cccc3[nH]ncc13)CCNC2,inactive
7,Cc1cc(C)nc(NC(=S)N2CCN(c3cccc(C#N)c3)CC2)c1,inactive
8,COc1cccc(C2c3c(ncn(-c4cccc(OC)c4)c3=N)Oc3ccc4ccccc4c32)c1 (centres undefined),inactive
9,O=C(Nc1ccc(F)nc1)Nc1nnc(-c2ccncc2)s1,inactive
10,N#Cc1c(-c2ccc(-c3ccccc3)cc2)no[n+]1[O-],inactive
11,COc1ccc(C2c3c(n(CCCc4ccccc4)cnc3=N)Oc3ccc4ccccc4c32)cc1OC (centres undefined),inactive
12,CN(Cc1ncc[nH]1)c1ncnc2ccc(-c3ccc4c(c3)OCO4)cc12,inactive
13,CC(C)(C#CCSc1nnc(-c2cccc3ccccc23)o1)OC(=O)c1ccc(F)cc1,inactive
14,N#CN1CCC(N[S+](=O)([O-])c2cccc(F)c2)CC1,inactive
15,COc1ccc([S+](=O)([O-])N2CCCN([S+](=O)([O-])c3ccc(OC)c(N)c3)CC2)cc1N,inactive
16,O=S(=O)(c1cccc(Cl)c1)N1CCN(S(=O)(=O)c2ccc3c(c2)OCCO3)CC1,inactive
17,Fc1cc(Nc2nc(-c3ccncc3)nc3ccccc23)ccc1-c1ccc(F)c(F)c1F,inactive
18,O=C(Nc1ccc(Br)cc1)Nc1nnc(-c2ccncc2)s1,inactive
19,CCc1nnc2sc(-c3ccc(C)c(NC(=O)c4ccc(-c5cccc(Cl)c5)o4)c3)nn12,inactive
20,COc1cc(F)c(S(=O)(=O)N2CCN(S(=O)(=O)c3cccs3)CC2)c(F)c1,inactive

row,SMILES,Potency
1,CNC(=O)c1cnn2c(C)cc(C)nc12,inactive
2,N=c1c2c(ccn1-c1ccccc1)Oc1ccc3ccccc3c1C2c1ccccc1 (centres undefined),inactive
3,O=C(O)c1ccc(CSc2nnc(-c3ccc([S+](=O)([O-])N4CCCC4)cc3)n2-c2ccccc2)cc1,inactive
4,COc1cc(O)c(C(CC(=O)N2CCCC(C(=O)N3CCCCC3)C2)c2ccc3c(c2)OCO3)c(OC)c1 (centres undefined),inactive
5,Cc1cc(C)n2ncc(C(=O)Nc3cccc(C(F)(F)F)c3)c2n1,inactive
6,COc1ccc(C2Nc3ccccc3C(=O)N2CCO)cc1COc1ccc(NC(C)=O)cc1 (centres undefined),inactive
7,O=[S+]([O-])(c1ccc(-c2ccccc2)cc1)N1CCN([S+](=O)([O-])c2ccc3c(c2)OCCO3)CC1,inactive
8,C(#Cc1cccs1)c1cccnc1,inactive
9,Cn1cncc1CNc1ncnc2ccc(-c3ccc4c(c3)OCO4)cc12,inactive
10,COc1ccc(C2c3c(N)nc(Cc4ccccc4)nc3Oc3ccc4ccccc4c32)cc1OC (centres undefined),inactive
11,O=C(COC(=O)CNC(=O)c1ccccc1Cl)Nc1cc(C(F)(F)F)ccc1Cl,inactive
12,O=C(Nc1ncc(Cc2ccc(C(F)(F)F)cc2)s1)c1ccc(-c2ccccc2)o1,inactive
13,Cc1ccccc1C(=O)N1CCc2cc(-c3nc(NC(=O)CC4CCCCC4)sc3C)ccc21,inactive
14,COc1ccc(Cn2ncc3c4sc(C)cc4n(C)c3c2=O)cc1,inactive
15,c1c[nH]c(C2CCN(c3ncc(-c4ccc5c(c4)OCCCO5)s3)CC2)n1,inactive
16,O=C1CCCC2=C1C1(CCCC1)N=C(Nc1nc3cc(-c4ccccc4)ccc3o1)N2,inactive
17,COc1ccc(-c2nnc3n2N=C(c2ccc(OC)cc2OC)CS3)cc1,inactive
18,O=C(CCCCSc1nnc(-c2cccc3ccccc23)o1)Oc1ccc(F)cc1,inactive
19,O=C1c2ccccc2C(=O)N1Cc1ccncc1,inactive
